This is an account of results in publication PMC7862700, “An all-to-all approach to the identification of sequence-specific readers for epigenetic DNA modifications on cytosine”.

Assay in all cases: DAPPL (digital affinity profiling via proximity ligation, sequencing); 10 mM Tris-HCl pH 7.5, 50 mM NaCl, 1 mM DTT, 4% glycerol, room temperature, 30 min; GST-TFs on glutathione beads, 16-mer random dsDNA library, 0.1% formaldehyde crosslink after washing; high values mean tight binding
Conditions in all cases: protein: recombinant; tags: N-terminal GST; dsDNA, one strand shown

One assay concerns the target T1, FLI1 (Homo sapiens, UniProt Q01543 1-452).
T1 sequence: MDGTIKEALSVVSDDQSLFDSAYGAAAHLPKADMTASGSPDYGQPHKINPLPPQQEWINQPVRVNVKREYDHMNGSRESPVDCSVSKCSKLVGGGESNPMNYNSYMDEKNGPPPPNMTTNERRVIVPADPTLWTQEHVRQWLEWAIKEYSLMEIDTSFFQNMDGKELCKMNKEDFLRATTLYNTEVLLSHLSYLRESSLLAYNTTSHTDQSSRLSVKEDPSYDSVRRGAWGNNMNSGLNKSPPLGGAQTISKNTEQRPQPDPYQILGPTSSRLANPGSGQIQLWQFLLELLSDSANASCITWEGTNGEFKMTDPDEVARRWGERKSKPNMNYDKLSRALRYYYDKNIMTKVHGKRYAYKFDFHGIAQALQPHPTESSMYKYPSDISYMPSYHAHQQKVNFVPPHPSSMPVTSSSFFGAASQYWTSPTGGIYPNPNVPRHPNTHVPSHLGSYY
Put shortly: (§1)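 Human transcription factors fused to GST were expressed in yeast, captured on glutathione beads, given DNA barcodes and pooled with a GST-only negative control. Pools were incubated with 200 nmole of a 16-mer random double-stranded DNA library in Tris/NaCl/DTT/glycerol buffer at room temperature for 30 min. They were then washed, crosslinked with 0.1% formaldehyde, proximity-ligated (BsaI/T4 ligase, 1 h, 37 °C), PCR-amplified and sequenced on an Illumina NextSeq500. Binding signal is each 6-mer's read frequency for a factor divided by its frequency for the GST control.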

The next assay deals with T2, ELK1 (Homo sapiens, UniProt P19419 1-428).
T2 sequence: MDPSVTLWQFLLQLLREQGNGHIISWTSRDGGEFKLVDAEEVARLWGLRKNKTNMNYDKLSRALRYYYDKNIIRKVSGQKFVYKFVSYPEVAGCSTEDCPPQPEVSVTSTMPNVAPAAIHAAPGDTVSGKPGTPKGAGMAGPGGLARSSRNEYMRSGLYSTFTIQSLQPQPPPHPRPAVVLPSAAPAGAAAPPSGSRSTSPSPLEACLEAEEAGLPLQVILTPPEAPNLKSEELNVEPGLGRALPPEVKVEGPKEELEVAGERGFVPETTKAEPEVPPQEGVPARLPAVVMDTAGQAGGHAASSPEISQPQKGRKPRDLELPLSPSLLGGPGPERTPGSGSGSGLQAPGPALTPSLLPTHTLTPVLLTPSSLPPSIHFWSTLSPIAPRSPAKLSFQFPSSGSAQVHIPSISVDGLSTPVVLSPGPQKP
The method in brief:
as §1

Another assay has as its target T3, GABPA (Homo sapiens, UniProt Q06546 1-454).
T3 sequence: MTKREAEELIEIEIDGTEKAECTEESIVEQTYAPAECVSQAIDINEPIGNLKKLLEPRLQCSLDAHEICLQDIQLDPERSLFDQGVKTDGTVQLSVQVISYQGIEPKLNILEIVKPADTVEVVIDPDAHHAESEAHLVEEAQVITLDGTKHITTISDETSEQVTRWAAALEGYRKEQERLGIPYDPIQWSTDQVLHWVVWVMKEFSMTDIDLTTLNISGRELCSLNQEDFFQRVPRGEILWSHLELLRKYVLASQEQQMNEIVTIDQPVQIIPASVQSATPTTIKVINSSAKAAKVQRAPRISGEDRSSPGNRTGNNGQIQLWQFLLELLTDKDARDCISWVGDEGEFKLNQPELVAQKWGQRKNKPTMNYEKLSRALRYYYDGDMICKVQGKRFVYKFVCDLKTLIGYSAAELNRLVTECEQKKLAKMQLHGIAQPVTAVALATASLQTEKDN
Put shortly:
as §1

A further assay addresses T4, ERG (Homo sapiens, UniProt P11308 1-479).
T4 sequence: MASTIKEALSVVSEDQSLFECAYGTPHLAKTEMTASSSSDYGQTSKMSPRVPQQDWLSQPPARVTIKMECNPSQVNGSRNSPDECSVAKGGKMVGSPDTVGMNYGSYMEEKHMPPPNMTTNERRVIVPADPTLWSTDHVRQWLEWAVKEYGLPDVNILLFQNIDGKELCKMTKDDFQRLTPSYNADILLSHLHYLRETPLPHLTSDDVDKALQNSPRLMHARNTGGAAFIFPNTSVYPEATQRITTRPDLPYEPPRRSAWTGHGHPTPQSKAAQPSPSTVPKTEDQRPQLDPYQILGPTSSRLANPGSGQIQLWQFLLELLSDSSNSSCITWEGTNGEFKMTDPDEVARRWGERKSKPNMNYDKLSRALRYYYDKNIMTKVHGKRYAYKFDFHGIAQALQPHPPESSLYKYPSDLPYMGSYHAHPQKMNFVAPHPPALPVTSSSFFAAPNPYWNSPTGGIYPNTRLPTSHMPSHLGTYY
The method in brief: as §1

The target in another assay is ELF1 (Homo sapiens, UniProt P32519 1-619). The method in brief:
as §1

The target of the next assay is T5, EHF (Homo sapiens, UniProt Q9NZC4 1-300).
T5 sequence: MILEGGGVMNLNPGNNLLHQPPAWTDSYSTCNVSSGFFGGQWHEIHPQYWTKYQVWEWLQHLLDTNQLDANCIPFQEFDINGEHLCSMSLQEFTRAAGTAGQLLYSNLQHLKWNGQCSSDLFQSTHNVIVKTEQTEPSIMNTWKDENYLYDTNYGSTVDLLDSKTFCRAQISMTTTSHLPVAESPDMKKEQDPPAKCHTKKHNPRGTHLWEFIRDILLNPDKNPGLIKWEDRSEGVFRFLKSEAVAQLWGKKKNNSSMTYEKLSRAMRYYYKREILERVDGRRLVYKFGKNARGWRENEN
The method in brief:
as §1

Another assay addresses SPI1 (Homo sapiens, UniProt P17947 1-270). Put shortly:
as §1

A further assay deals with SPIB (Homo sapiens, UniProt Q01892 1-262). Put shortly: as §1
Sequence of SPIB (Q01892 whole entry): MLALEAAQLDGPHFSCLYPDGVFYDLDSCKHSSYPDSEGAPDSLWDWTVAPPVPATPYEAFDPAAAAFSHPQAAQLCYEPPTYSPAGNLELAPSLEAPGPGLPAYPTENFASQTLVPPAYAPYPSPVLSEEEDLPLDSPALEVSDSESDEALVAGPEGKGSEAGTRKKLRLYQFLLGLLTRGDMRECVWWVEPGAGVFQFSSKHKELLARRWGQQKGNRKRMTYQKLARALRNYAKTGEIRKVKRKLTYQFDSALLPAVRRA
A further assay deals with T6, ELK3 (Homo sapiens, UniProt P41970 1-407).
T6 sequence: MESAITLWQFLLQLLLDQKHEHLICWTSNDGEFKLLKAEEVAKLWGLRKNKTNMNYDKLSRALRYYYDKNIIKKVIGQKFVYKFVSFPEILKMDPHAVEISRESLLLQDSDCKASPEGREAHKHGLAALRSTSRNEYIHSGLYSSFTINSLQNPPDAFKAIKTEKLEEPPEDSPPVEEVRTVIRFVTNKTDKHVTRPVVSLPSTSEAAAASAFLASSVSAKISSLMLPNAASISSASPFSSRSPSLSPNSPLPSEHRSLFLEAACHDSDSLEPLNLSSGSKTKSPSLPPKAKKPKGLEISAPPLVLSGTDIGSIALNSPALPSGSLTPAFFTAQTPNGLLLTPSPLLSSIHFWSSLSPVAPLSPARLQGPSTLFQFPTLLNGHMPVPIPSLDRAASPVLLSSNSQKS
Put shortly: as §1

Sequence of ELF1 (P32519 whole entry): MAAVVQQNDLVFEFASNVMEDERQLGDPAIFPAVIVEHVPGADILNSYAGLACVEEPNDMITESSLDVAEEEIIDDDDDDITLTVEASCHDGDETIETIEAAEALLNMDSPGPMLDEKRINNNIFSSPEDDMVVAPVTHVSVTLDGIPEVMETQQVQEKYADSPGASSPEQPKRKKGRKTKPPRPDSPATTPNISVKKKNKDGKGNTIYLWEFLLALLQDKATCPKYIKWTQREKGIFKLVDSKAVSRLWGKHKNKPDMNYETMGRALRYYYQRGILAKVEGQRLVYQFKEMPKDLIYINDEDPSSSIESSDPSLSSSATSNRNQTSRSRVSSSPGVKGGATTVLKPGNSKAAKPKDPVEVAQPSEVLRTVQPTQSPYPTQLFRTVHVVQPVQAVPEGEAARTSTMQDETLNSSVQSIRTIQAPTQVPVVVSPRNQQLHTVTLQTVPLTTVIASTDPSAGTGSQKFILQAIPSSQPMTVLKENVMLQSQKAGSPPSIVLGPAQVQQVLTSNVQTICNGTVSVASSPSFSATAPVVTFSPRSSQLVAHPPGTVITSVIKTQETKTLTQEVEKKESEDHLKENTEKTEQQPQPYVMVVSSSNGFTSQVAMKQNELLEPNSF

For CCGACT, the binding signal in the assay with FLI1 was 1.43 fold enrichment (6-mer frequency, TF over GST control); with ELK1, 1.6 fold enrichment (6-mer frequency, TF over GST control); with GABPA it was 1.48 fold enrichment (6-mer frequency, TF over GST control); with ERG, 1.52 fold enrichment (6-mer frequency, TF over GST control); with ELF1, 1.44 fold enrichment (6-mer frequency, TF over GST control); with EHF it was 1.48 fold enrichment (6-mer frequency, TF over GST control). Also, the binding signal was 1.4 fold enrichment (6-mer frequency, TF over GST control) with SPI1; 1.64 fold enrichment (6-mer frequency, TF over GST control) with SPIB; 1.58 fold enrichment (6-mer frequency, TF over GST control) with ELK3.

In the case of ATCACT, the binding signal with FLI1 is 1.19 fold enrichment (6-mer frequency, TF over GST control); in the assay with ELK1, 1.16 fold enrichment (6-mer frequency, TF over GST control); with GABPA it was 1.19 fold enrichment (6-mer frequency, TF over GST control); in the assay with ERG it was 1.28 fold enrichment (6-mer frequency, TF over GST control); in the assay with ELF1 it was 1.34 fold enrichment (6-mer frequency, TF over GST control); with EHF, 1.15 fold enrichment (6-mer frequency, TF over GST control). For the same sequence, the binding signal is 1.32 fold enrichment (6-mer frequency, TF over GST control) with SPI1; 1.38 fold enrichment (6-mer frequency, TF over GST control) with SPIB; 1.18 fold enrichment (6-mer frequency, TF over GST control) in the assay with ELK3.

As for CTCATC, the binding signal with FLI1 was 1.5 fold enrichment (6-mer frequency, TF over GST control); in the assay with ELK1, 1.36 fold enrichment (6-mer frequency, TF over GST control); with GABPA it was 1.41 fold enrichment (6-mer frequency, TF over GST control); with ERG, 1.34 fold enrichment (6-mer frequency, TF over GST control); with ELF1 it was 1.35 fold enrichment (6-mer frequency, TF over GST control); in the assay with EHF, 1.35 fold enrichment (6-mer frequency, TF over GST control). The binding signal with SPI1 is 1.21 fold enrichment (6-mer frequency, TF over GST control); in the assay with SPIB it was 1.41 fold enrichment (6-mer frequency, TF over GST control); with ELK3, 1.47 fold enrichment (6-mer frequency, TF over GST control).

In the case of CCGGTT, the binding signal with FLI1 is 1.88 fold enrichment (6-mer frequency, TF over GST control); in the assay with ELK1, 2.1 fold enrichment (6-mer frequency, TF over GST control); with GABPA, 1.89 fold enrichment (6-mer frequency, TF over GST control); with ERG, 2.2 fold enrichment (6-mer frequency, TF over GST control); with ELF1, 1.96 fold enrichment (6-mer frequency, TF over GST control); in the assay with EHF, 1.97 fold enrichment (6-mer frequency, TF over GST control). Besides, the binding signal in the assay with SPI1 was 2.11 fold enrichment (6-mer frequency, TF over GST control); with SPIB, 1.97 fold enrichment (6-mer frequency, TF over GST control); in the assay with ELK3, 2.26 fold enrichment (6-mer frequency, TF over GST control).

On to TCAATG, for which the binding signal is 1.08 fold enrichment (6-mer frequency, TF over GST control) with FLI1; 1.13 fold enrichment (6-mer frequency, TF over GST control) in the assay with ELK1; 1.11 fold enrichment (6-mer frequency, TF over GST control) with GABPA; 1.1 fold enrichment (6-mer frequency, TF over GST control) with ERG; 1.04 fold enrichment (6-mer frequency, TF over GST control) with ELF1; 1.04 fold enrichment (6-mer frequency, TF over GST control) in the assay with EHF. For the same sequence, the binding signal with SPI1 was 1.07 fold enrichment (6-mer frequency, TF over GST control); with SPIB, 1.11 fold enrichment (6-mer frequency, TF over GST control); in the assay with ELK3, 1.07 fold enrichment (6-mer frequency, TF over GST control).

For the sequence CGAACT, the binding signal with FLI1 is 1.16 fold enrichment (6-mer frequency, TF over GST control); with ELK1 it was 1.17 fold enrichment (6-mer frequency, TF over GST control); with GABPA, 1.24 fold enrichment (6-mer frequency, TF over GST control); in the assay with ERG, 1.06 fold enrichment (6-mer frequency, TF over GST control); in the assay with ELF1, 1.24 fold enrichment (6-mer frequency, TF over GST control); with EHF, 1.17 fold enrichment (6-mer frequency, TF over GST control). The binding signal with SPI1 is 1.16 fold enrichment (6-mer frequency, TF over GST control); with SPIB, 1.03 fold enrichment (6-mer frequency, TF over GST control); with ELK3 it was 1.13 fold enrichment (6-mer frequency, TF over GST control).

Turning to AAGTGC, the binding signal was 1.32 fold enrichment (6-mer frequency, TF over GST control) with FLI1; 1.33 fold enrichment (6-mer frequency, TF over GST control) with ELK1; 1.13 fold enrichment (6-mer frequency, TF over GST control) with GABPA; 1.32 fold enrichment (6-mer frequency, TF over GST control) with ERG; 1.28 fold enrichment (6-mer frequency, TF over GST control) with ELF1; 1.34 fold enrichment (6-mer frequency, TF over GST control) in the assay with EHF. Further, the binding signal with SPI1 was 1.67 fold enrichment (6-mer frequency, TF over GST control); with SPIB, 1.34 fold enrichment (6-mer frequency, TF over GST control); with ELK3, 1.39 fold enrichment (6-mer frequency, TF over GST control).
